PubChem BioAssay AID1159580 (chemical genetic matrix, 2015)
Screen size: about 5,500 compounds; about 2,000 (36%) were called active. Another 18% or so got no clear call; they are omitted. Rule as the data show it: active = normalized growth mostly below about 0.91 (no sharp cut-off); inconclusive = no clear call, values can overlap the other calls; inactive = mostly above about 0.92. This is one part of the list.

Assay: chemical genetic growth profiling, strain panel (AID 1159580);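 also: tested at 20 µM; growth read once vehicle control cultures reached saturation at 30 °C; 1 = growth at the plate median or of vehicle wells; lower values mean less growth of the strain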
Conditions: growth OD

Measured: normalized growth

O=C(Nc1ccccc1)Nc1ccccc1
inactive: S. cerevisiae deletion strains, locus YKL009W, strain mrt4, hits give low values 0.956 | S. cerevisiae deletion strains, locus YKL068W, hits give low values 0.975 | S. cerevisiae deletion strains, locus YKL085W, strain MDH1 (second series), hits give low values 0.979 | S. cerevisiae deletion strains, locus YKL085W, strain MDH1, hits give low values 0.979 | S. cerevisiae deletion strains, locus YKL160W, strain elf1, hits give low values 0.95 | S. cerevisiae deletion strains, locus YKR001C, strain vps1, hits give low values 0.97 | S. cerevisiae deletion strains, locus YKR026C, strain gcn3, hits give low values 0.967 | S. cerevisiae deletion strains, locus YKR091W, strain srl3, hits give low values 0.962 | S. cerevisiae deletion strains, locus YLL001W, strain dnm1, hits give low values 0.982 | S. cerevisiae deletion strains, locus YLL026W, hits give low values 0.958 | S. cerevisiae deletion strains, locus YLL041C, strain sdh2, hits give low values 0.982 | S. cerevisiae deletion strains, locus YLR027C, strain aat2, hits give low values 0.944 | S. cerevisiae deletion strains, locus YLR058C, strain SHM2, hits give low values 0.99 | S. cerevisiae deletion strains, locus YLR102C, strain apc9, hits give low values 0.98 | S. cerevisiae deletion strains, locus YLR113W, strain HOG1, hits give low values 1.01 | S. cerevisiae deletion strains, locus YLR221C, strain rsa3, hits give low values 0.957 | S. cerevisiae deletion strains, locus YLR258W, strain gsy2, hits give low values 0.974 | S. cerevisiae deletion strains, locus YLR262C, strain YPT6 (second series), hits give low values 0.96 | S. cerevisiae deletion strains, locus YLR262C, strain YPT6, hits give low values 1.34 | S. cerevisiae deletion strains, locus YLR268W, strain sec22, hits give low values 0.989 | S. cerevisiae deletion strains, locus YLR320W, strain mms22, hits give low values 0.99 | S. cerevisiae deletion strains, locus YLR342W, strain FKS1 (second series), hits give low values 0.991 | S. cerevisiae deletion strains, locus YLR342W, strain FKS1, hits give low values 0.972 | S. cerevisiae deletion strains, locus YLR357W, strain rsc2, hits give low values 0.96 | S. cerevisiae deletion strains, locus YLR370C, strain arc18, hits give low values 0.932 | S. cerevisiae deletion strains, locus YLR371W, strain rom2, hits give low values 0.944 | S. cerevisiae deletion strains, locus YLR384C, strain iki3, hits give low values 0.967 | S. cerevisiae deletion strains, locus YLR418C, strain cdc73, hits give low values 1.06 | S. cerevisiae deletion strains, locus YML016C, strain PPZ1, hits give low values 0.991 | S. cerevisiae deletion strains, locus YML032C, strain rad52, hits give low values 0.98 | S. cerevisiae deletion strains, locus YML120C, strain ndi1, hits give low values 0.98 | S. cerevisiae deletion strains, locus YML124C, strain tub3, hits give low values 0.971 | S. cerevisiae deletion strains, locus YMR058W, strain fet3, hits give low values 0.946 | S. cerevisiae deletion strains, locus YMR078C, strain ctf18, hits give low values 0.981 | S. cerevisiae deletion strains, locus YMR125W, strain sto1, hits give low values 0.949 | S. cerevisiae deletion strains, locus YMR129W, hits give low values 0.959 | S. cerevisiae deletion strains, locus YMR205C, strain PFK2, hits give low values 0.984 | S. cerevisiae deletion strains, locus YMR223W, strain ubp8, hits give low values 0.976 | S. cerevisiae deletion strains, locus YMR231W, strain pep5, hits give low values 0.99 | S. cerevisiae deletion strains, locus YMR263W, strain SAP30, hits give low values 1 | S. cerevisiae deletion strains, locus YMR307W, strain GAS1, hits give low values 1.34 | S. cerevisiae deletion strains, locus YNL067W, strain RPL9B, hits give low values 0.996 | S. cerevisiae deletion strains, locus YNL071W, strain lat1, hits give low values 0.965 | S. cerevisiae deletion strains, locus YNL128W, strain TEP1, hits give low values 1 | S. cerevisiae deletion strains, locus YNL183C, strain NPR1, hits give low values 0.949 | S. cerevisiae deletion strains, locus YNL209W, strain ssb2, hits give low values 0.966 | S. cerevisiae deletion strains, locus YNL233W, strain BNI4, hits give low values 1.05 | S. cerevisiae deletion strains, locus YNL248C, strain rpa49, hits give low values 0.921 | S. cerevisiae deletion strains, locus YNL250W, strain rad50, hits give low values 0.973 | S. cerevisiae deletion strains, locus YNL271C, strain bni1, hits give low values 0.978 | S. cerevisiae deletion strains, locus YNL298W, strain CLA4, hits give low values 1.02 | S. cerevisiae deletion strains, locus YNL307C, strain MCK1, hits give low values 0.985 | S. cerevisiae deletion strains, locus YNL322C, strain KRE1 (second series), hits give low values 0.965 | S. cerevisiae deletion strains, locus YNR049C, strain mso1, hits give low values 0.95 | S. cerevisiae deletion strains, locus YNR052C, strain pop2, hits give low values 0.993 | S. cerevisiae deletion strains, locus YOL012C, strain htz1 0.934 | S. cerevisiae deletion strains, locus YOL147C, strain pex11, hits give low values 0.978 | S. cerevisiae deletion strains, locus YOR001W, strain rrp6, hits give low values 0.957 | S. cerevisiae deletion strains, locus YOR061W, strain CKA2, hits give low values 1.02 | S. cerevisiae deletion strains, locus YOR069W, strain VPS5, hits give low values 1 | S. cerevisiae deletion strains, locus YOR070C, strain gyp1, hits give low values 0.977 | S. cerevisiae deletion strains, locus YOR080W, strain dia2, hits give low values 0.963 | S. cerevisiae deletion strains, locus YOR083W, strain WHI5, hits give low values 0.959 | S. cerevisiae deletion strains, locus YOR106W, strain vam3, hits give low values 0.902 | S. cerevisiae deletion strains, locus YOR136W, strain idh2, hits give low values 0.996 | S. cerevisiae deletion strains, locus YOR144C, strain elg1, hits give low values 0.97 | S. cerevisiae deletion strains, locus YOR184W, strain ser1, hits give low values 1.03 | S. cerevisiae deletion strains, locus YOR231W, strain MKK1, hits give low values 1.01 | S. cerevisiae deletion strains, locus YOR265W, strain rbl2, hits give low values 0.964 | S. cerevisiae deletion strains, locus YOR270C, strain vph1, hits give low values 0.875 | S. cerevisiae deletion strains, locus YOR290C, strain snf2, hits give low values 0.907 | S. cerevisiae deletion strains, locus YOR316C, strain cot1, hits give low values 0.989 | S. cerevisiae deletion strains, locus YPL051W, strain arl3, hits give low values 0.928 | S. cerevisiae deletion strains, locus YPL055C, strain LGE1, hits give low values 1.17 | S. cerevisiae deletion strains, locus YPL078C, strain atp4, hits give low values 0.923 | S. cerevisiae deletion strains, locus YPL106C, strain sse1, hits give low values 0.932 | S. cerevisiae deletion strains, locus YPL240C, strain hsp82, hits give low values 0.967 | S. cerevisiae deletion strains, locus YPL241C, strain CIN2, hits give low values 0.998 | S. cerevisiae deletion strains, locus YPL256C, strain CLN2, hits give low values 0.985 | S. cerevisiae deletion strains, locus YPR119W, strain clb2, hits give low values 0.966 | S. cerevisiae deletion strains, locus YPR141C, strain kar3, hits give low values 0.975 | S. cerevisiae deletion strains, locus YPR163C, strain tif3, hits give low values 0.987 | S. cerevisiae deletion strains, locus YPR167C, strain met16, hits give low values 0.984 | S. cerevisiae deletion strains, strain wtn01, hits give low values 0.996 | S. cerevisiae strains, strain wild type, hits give low values 1.07
active: S. cerevisiae deletion strains, locus YLR039C, strain RIC1, hits give low values 1.38 [resistant]
